Sampled rows, rich in hits. Any-hit rate of the full collection: about 6.2%.
FMDV inh: antivirals against foot and mouth disease virus; 410,000 tested, 1.2% active; Potency, µM (titrated, usually from 57.9 µM), most hits filed as inhibitors; AID 1159524; FMDV antiviral cell-based qHTS; calls by dose curve; tested in HEK293T cells; further: read-out not given here; nearly all actives have a fitted effect of over 45% in size
MARV entry inh: blocks Marburg virus binding to or entry into cells; Marburg virus pseudotyped entry inhibition, cell reporter; Potency, µM (top dose mostly 37.8 µM), most hits filed as inhibitors; 300,000 tested, 1.8% active; AID 540276; calls by dose curve; tested in HEK293 cells
Lassa entry inh: inhibitors of Lassa virus binding or cell entry; Lassa virus pseudotype entry inhibition, cell reporter; Potency, µM (titrated, usually from 37.9 µM), usual class: inhibitors; 300,000 tested, 1.2% active; calls by dose curve; tested in HEK293 cells; further: nearly all actives have a fitted effect of over 50% in size
HCMV antiviral: human cytomegalovirus inhibition. HFF cells, HCMV-luciferase reporter, 72 h; hits give low values. activity change, negative = inhibition, % at 57.5 µM. 410,000 tested, 4.5% active; in the data active means activity change below about -60%; inconclusive means no clear call, values can overlap the other calls; inactive means above about -39%
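Compounds were evaluated in HFFs infected with an HCMV luciferase reporter virus (MOI 1 PFU/cell). Luciferase in lysates collected 72 h post infection served as the replication measure.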
Large screens that a line does not name were inactive; ! = not active in a repeat.

O=C(Nc1cccc(Cl)c1)N1CCN(Cc2ccccc2)CC1	none (no result: Lassa entry inh)
O=C(c1ccc(S(=O)(=O)Cc2ccccc2Cl)c([N+](=O)[O-])c1)N1CCOCC1	FMDV inh inconclusive, MARV entry inh inconclusive, Lassa entry inh inconclusive, HCMV antiviral -69
COc1c(C)cc(C(=O)C2CCCN(Cc3c(C)n(C)n(-c4ccccc4)c3=O)C2)cc1C (stereo not given)	MARV entry inh inconclusive, HCMV antiviral -71
COCc1c(C(=O)N2CCN(C3CCCC3)CC2)cnn1-c1nccc(-c2cccs2)n1	none (no result: MARV entry inh, Lassa entry inh, HCMV antiviral)
CCC(C)NC(=O)CSc1nc2cc3c(cc2c(=O)n1Cc1ccc(C(=O)NCCc2ccc(OC)c(OC)c2)cc1)OCO3 (stereo not given)	none (no result: FMDV inh, MARV entry inh, HCMV antiviral)
Cc1nc2ccccc2n1Cc1ccc(Cl)cc1	FMDV inh inconclusive, HCMV antiviral -89 (no result: MARV entry inh, Lassa entry inh)
CCOc1cccc(C(=O)Nc2nnc(-c3ccco3)s2)c1	MARV entry inh 4µM, Lassa entry inh inconclusive
COCCn1c(C)cc(C2=NNC(=Nc3ccccc3F)SC2)c1C	FMDV inh inconclusive, MARV entry inh inconclusive, Lassa entry inh 2µM, HCMV antiviral -73
COc1ccccc1C1CN(CCNC(=O)c2cnsn2)Cc2ccccc2O1 (stereo not given)	none (no result: MARV entry inh, Lassa entry inh, HCMV antiviral)
Cc1cc(C)c2c(CN3CCN(Cc4ccccc4)CC3)cc(=O)oc2c1	HCMV antiviral -62 (no result: MARV entry inh, Lassa entry inh)
Cc1ccc(CNc2nc(CN3CCCCC3c3cccnc3)nc3ccccc23)o1 (stereo not given)	none (no result: MARV entry inh, Lassa entry inh, HCMV antiviral)
Cc1ccn2c(=O)c(NC(=O)c3cccc([N+](=O)[O-])c3C)c(C)nc2c1	Lassa entry inh inconclusive (no result: MARV entry inh)
COC(=O)c1cc(C(=O)N2CCN(c3cccc(C)c3C)CC2)cc([N+](=O)[O-])c1	MARV entry inh 4.47µM
CC(NC(=O)CCCCCNC(=O)N1CCn2c1nc1ccccc12)c1ccccc1 (stereo not given)	HCMV antiviral -73 (no result: MARV entry inh, Lassa entry inh)
Cc1ccc(-n2c(SCc3nc(-c4ccc(Cl)cc4)no3)nnc2-c2ccncc2)cc1	FMDV inh inconclusive, MARV entry inh inconclusive
O=C(Nc1cc(S(=O)(=O)Nc2ccc(Cl)cc2)ccc1O)c1ccc(S(=O)(=O)N2CCCCCC2)cc1	MARV entry inh inconclusive, Lassa entry inh inconclusive
O=C1NC(=O)C(=Cc2cc3c(cc2[N+](=O)[O-])OCO3)C(=O)N1	HCMV antiviral -63
COc1cc(Cl)ccc1NC(=S)N(CCCN1CCOCC1)Cc1cn(C)c2ccccc12	MARV entry inh inconclusive, Lassa entry inh inconclusive, HCMV antiviral -91.9
O=C(CCCn1c2ccccc2c(=O)c2ccccc21)Nc1cccc(Cl)c1	FMDV inh inconclusive, Lassa entry inh inconclusive, HCMV antiviral -67 (no result: MARV entry inh)
CCc1nn(CC(=O)NC(C)CCc2ccccc2)c(=O)c2cc3c(OC)cccc3n12 (stereo not given)	none (no result: Lassa entry inh)
N#CC1=C(SCC(=O)c2ccc(Cl)cc2)NC2=C(C(=O)CCC2)C1c1ccco1 (stereo not given)	FMDV inh inconclusive, MARV entry inh inconclusive, Lassa entry inh inconclusive
COc1ccc(NC(=O)N2CC3(CCN(C(=O)c4ccncc4)CC3)C2)cc1	none (no result: MARV entry inh, Lassa entry inh, HCMV antiviral)
Cc1cc(C(=O)NCc2ccc3c(c2)OCO3)ccc1[N+](=O)[O-]	none (no result: MARV entry inh, Lassa entry inh)
Cc1nc2cc(C(=O)OCC(=O)NC(C)C(C)C)ccc2n1-c1ccccc1 (stereo not given)	MARV entry inh inconclusive, Lassa entry inh 8.2µM
COCCn1c(C)cc(C(=O)COc2nc3ccccc3nc2C)c1C	MARV entry inh inconclusive, HCMV antiviral -86
COC(=O)c1cc2oc3ccccc3c2n1CC(=O)Nc1ccc(OC)c(OC)c1OC	MARV entry inh inconclusive (no result: Lassa entry inh)
O=C(c1ccccc1)c1nn(-c2ccccc2)c(=O)cc1-c1ccccc1	none (no result: MARV entry inh, Lassa entry inh, HCMV antiviral)
COc1ccc(C(=O)Nc2sc3c(c2C(N)=O)CCCC3)cc1OC	none (no result: MARV entry inh, Lassa entry inh, HCMV antiviral)
COc1cc(/C=C/C(=O)O)cc(OC)c1OC	none (no result: Lassa entry inh)
O=C(N/N=C/c1coc2ccc(Cl)cc2c1=O)c1ccc(O)cc1	none (no result: MARV entry inh, Lassa entry inh)
O=C(NCCc1c[nH]c2ccccc12)c1ccccc1	Lassa entry inh inconclusive
Cc1ccc(C=CC2=C[C@]3(C)C[C@]2(C)[C@H](c2ccc(C)cc2)CC3=O)cc1	none (no result: FMDV inh, Lassa entry inh, HCMV antiviral)
Cc1cc(Br)c2c(c1)[C@](O)(c1cn(C)c3ccccc13)C(=O)N2C	none (no result: MARV entry inh, Lassa entry inh)
O=C1CCC2CCCCC2O1 (stereo not given)	none (no result: FMDV inh, Lassa entry inh, HCMV antiviral)
COc1ccc(-c2noc(CCC(=O)NCCCN3CCN(c4ccccc4F)CC3)n2)cc1	FMDV inh inconclusive, HCMV antiviral -66.8 (no result: MARV entry inh, Lassa entry inh)
Cc1ccc(NS(=O)(=O)c2ccc(C(=O)N3CCN(c4ncccn4)CC3)cc2)cc1	FMDV inh inconclusive, MARV entry inh inconclusive, Lassa entry inh 7.9µM, HCMV antiviral -77
CC1=C(C(=O)OCc2ccc3c(c2)OCO3)C(c2cccc([N+](=O)[O-])c2)NC(=O)N1 (stereo not given)	HCMV antiviral -81 (no result: MARV entry inh, Lassa entry inh)
COc1cc(OC)c(C(=O)CCCCN2CCC3(CC2)NC(=O)NC3=O)cc1NS(=O)(=O)c1ccc(C(F)(F)F)cc1	none (no result: MARV entry inh, Lassa entry inh, HCMV antiviral)
CCOC(=O)N1CCN(CC(=O)Nc2c(C(=O)OC)[nH]c3ccc(Cl)cc23)CC1	FMDV inh 32µM, MARV entry inh inconclusive, Lassa entry inh inconclusive, HCMV antiviral inconclusive
COc1ccc(Nc2ncnc3onc(-c4ccc(Cl)cc4)c23)cc1Cl	FMDV inh inconclusive, MARV entry inh 7.08µM, Lassa entry inh 12.6µM
CC(C)C[C@H]1C(=O)N2CCCC2[C@]2(O)O[C@](NC(=O)[C@@H]3C=C4c5cccc6[nH]c(Br)c(c56)C[C@H]4N(C)C3)(C(C)C)C(=O)N12 (stereo not given in full)	MARV entry inh 10µM (no result: FMDV inh, Lassa entry inh, HCMV antiviral)
CCOC(=O)c1cc(-c2ccc(OC)c(S(=O)(=O)NCc3ccccc3Cl)c2)on1	HCMV antiviral inconclusive (no result: MARV entry inh)
CCC/C(=N\NC(=O)CCC(=O)NCc1ccccc1)c1ccccc1	MARV entry inh inconclusive, Lassa entry inh 4µM
C[C@@H]1CN([C@H](C)CO)C(=O)c2cc(NC(=O)Nc3ccc(F)cc3)ccc2O[C@@H](C)CCCCO[C@H]1CN(C)Cc1ccc(C(=O)O)cc1	none (no result: MARV entry inh, Lassa entry inh)
O=C(CCc1c[nH]c2ccccc12)Nc1ncccc1O	none
COc1cc(/C=N/O)ccc1OCc1ccc(C(=O)O)cc1	FMDV inh 4.5µM, MARV entry inh 0.1µM, Lassa entry inh inconclusive
CC1(C)CC[C@]2(C(=O)O)C(O)C[C@@]3(C)C(=CCC4[C@@]5(C)CCC(O)C(C)(C)C5CC[C@@]43C)C2C1 (stereo not given in full)	none (no result: MARV entry inh, Lassa entry inh, HCMV antiviral)
COC(=O)C1=C(C(=O)OC)C2CCCC1C1N=NN(c3ccccc3)C21 (stereo not given)	none (no result: FMDV inh, MARV entry inh, Lassa entry inh)
CCSc1nnc(NC(=O)C(C)Sc2nc3ccccc3[nH]2)s1 (stereo not given)	HCMV antiviral -103
Cc1ccc(/C=N/NC(=O)C2COc3ccccc3O2)s1 (stereo not given)	MARV entry inh inconclusive, Lassa entry inh inconclusive, HCMV antiviral -76
Cc1cc([N+](=O)[O-])ccc1-c1ccc(/C=N/NC(=O)c2ccc(Br)o2)o1	FMDV inh inconclusive, HCMV antiviral -89 (no result: MARV entry inh, Lassa entry inh)
O=C(NCCc1ccccn1)C1CC12CCN(C(=O)c1cccc(C(F)(F)F)c1)CC2 (stereo not given)	none (no result: MARV entry inh, Lassa entry inh, HCMV antiviral)
O=C(c1ccc2c(c1)N(Cc1c(F)cccc1Cl)C(=O)c1ccccc1S2)N1CCCC1	MARV entry inh inconclusive, Lassa entry inh inconclusive

From PubChem
